USP10 block: human USP10 deubiquitinase inhibition. 1.1% of 47,000 active. Q14694. inhibition, % at 20 µM. purified USP10, Ub-rhodamine fluorescence, 60 min
USP8 block: inhibitors of human USP8 deubiquitinase | purified USP8, Ub-rhodamine cleavage fluorescence, 30 min | inhibition, % at 20 µM | 4.2% of 47,000 active
USP30 inh: human USP30 deubiquitinase inhibition. Q70CQ3. purified USP30, Ub-rhodamine cleavage fluorescence. inhibition, % at 25 µM. 5.3% of 47,000 active. AID 1645860
USP17 block: blocks human USP17 ubiquitin-rhodamine cleavage | purified USP17, Ub-rhodamine cleavage fluorescence, 3 h | inhibition, % at 50 µM | AID 1645855 | 6.5% of 47,000 active | A8MUK1
USP28 block: human USP28 deubiquitinase inhibition | Q96RU2 | purified USP28, Ub-rhodamine cleavage fluorescence, 30 min | inhibition, % at 25 µM | 3% of 47,000 active | AID 1645857
Each line names hits and unclear results; the compound was inactive in the other large screens. Rows were chosen to be rich in hits. Some 14% of all compounds tested hit in one or more screens of this group. No stated cut-off is given here; in the data, active means inhibition above about 30%; inactive means the rest.

O=C(O)CNC(=O)[C@H](Cc1ccccc1)NC(=O)N1CCn2c1nc1ccccc12	none
CCN1C(=O)c2cccnc2Sc2cc(NC(=O)C3CCC3)ccc21	none
Cc1nccn1Cc1noc(-c2ccc3c(c2)OCO3)n1	none
O=C(Cn1c(C(F)(F)F)nc2cc3c(cc21)OCCO3)NC1CCCC1	USP17 block 35
Cc1ccn2cc(CCNS(=O)(=O)c3cc([N+](=O)[O-])ccc3C)nc2c1	none (no result: USP17 block)
CCCc1nc2sc3c(NCc4ccco4)ncnc3c2c2c1CCC2	USP28 block 80
Cc1cc2ccccc2n1CCNS(=O)(=O)c1ccc(Cl)cc1	none
O=C(CCc1ccccc1)Nc1ccc2c(c1)nc1n2CCN(C2CCCC2)C1	USP8 block 31
CCOc1ccc(C(=O)c2cc3c(CO)cnc(C)c3oc2=O)cc1	none
CN1C[C@@]23CN(C(=O)Nc4cccc(Cl)c4)C[C@@H](C[C@@H]2S1(=O)=O)O3	none
CCOC(=O)N1CCN(Cc2nnnn2-c2cccc(F)c2)CC1	USP30 inh 34
CC(OC(=O)c1cccc(N(C)C)c1)C(=O)Nc1sccc1C(N)=O (centres undefined)	USP8 block 32
Cc1noc(C)c1CN1CCC(NC(=O)c2ccccc2)C1 (centres undefined)	none
COc1cccc(NC(=O)c2nnn(-c3ccccc3)n2)c1	USP28 block 66
CC1CCN(Cc2nc(Cn3ccn4nc(-c5ccccc5)cc4c3=O)no2)CC1	none
Cc1c(O)ccc2c(=O)c(-c3cc4ccccc4o3)coc12	none
CC(C)c1ccc(C(C(=O)NC2CCCCC2)N(C(=O)c2cnccn2)c2ccc3c(c2)OCO3)cc1 (centres undefined)	none
COc1cccc(CNC(=O)c2ccccc2NC(=O)c2ccc(F)cc2)c1	USP30 inh 41
COC(=O)c1ccc(CSc2nc(N)c(NC(=O)c3ccco3)c(=O)[nH]2)o1	none
CCCSc1nnc(NC(=O)C(=O)c2c[nH]c3ccccc23)s1	none
Cn1nccc1-c1cccc(-c2noc(-c3cccc(NC(=O)c4ccco4)c3)n2)c1	none (no result: USP30 inh, USP28 block)
COc1cccc2c1OC(C)(C)[C@H]1CC3(CCN(C(=O)COc4cccnc4)CC3)CO[C@H]21	USP8 block 67
COc1cccc(C2CC(c3ccc(F)cc3)=NC3(CCN(C)CC3)N2)c1O (centres undefined)	USP8 block 41
O=C(c1cc2ccccc2o1)N1CC=C(c2ccccc2)CC1	USP30 inh 50, USP17 block 36, USP28 block 34
O=C(NC1CCCC1)c1ccccc1N1C(=O)[C@@H]2Cc3c([nH]c4ccccc34)C(c3ccccc3)N2C1=O (some centres undefined)	none
COc1cccc(-n2cnc3cc(C(=O)NCCc4ccccc4)ccc3c2=O)c1	USP8 block 54
Cc1nc(-c2ccc(C(=O)Nc3cccc(F)c3)cc2)cs1	none
O=S(=O)(NC(c1ccccc1)c1ccccc1)c1ccc(-n2cnnn2)cc1	USP30 inh 49, USP17 block 44
O=C(NCc1cccnc1)c1cn(-c2cccc(Cl)c2)nn1	none
CC1CCN(CCNc2ncnc3onc(-c4cc(F)cc(F)c4)c23)CC1	none
COc1ccc(-c2ccc(-c3nnn(CCN4CCCCC4)n3)cc2)cc1	USP8 block 47
O=C1COc2ccc(Br)cc2CN1Cc1ccccc1	none
Cc1ccc(C(C(=O)NC2CCCCC2)N(Cc2ccc3c(c2)OCO3)C(=O)CCCC(=O)Nc2ccccn2)cc1 (centres undefined)	none
CC(C)NC(=O)N1CCCCCC1C1CCN(c2ncccc2C#N)CC1 (centres undefined)	none
CN1Cc2c(C(=O)N3CC=CC3)ncn2-c2ccccc2S1(=O)=O	none
Cc1nc(C(=O)NC2(O)C(=O)c3ccccc3C2=O)cs1	USP8 block 72, USP30 inh 35, USP17 block 94
Cc1nn(-c2nc3ccccc3[nH]2)c2c1C(c1cccs1)CC(=O)N2 (centres undefined)	USP8 block 38, USP17 block 52, USP28 block 31
CCN(CCCNC(=O)c1sc2nc(C)cc(C)c2c1-n1cccc1)c1cccc(C)c1	none
COc1cc(C(C(=O)NC(C)(C)C)N(Cc2ccccc2Cl)C(=O)c2cccc(-n3cnnn3)c2)cc(OC)c1OC (centres undefined)	none
COc1ccccc1CNC(=O)c1cnc(NCc2ccccc2)nc1C	none
O=C1CC(c2ccc(Cl)cc2)c2c(nc(-c3ccccc3)[nH]c2=O)N1 (centres undefined)	USP8 block 61
O=C(NCc1ccc2c(c1)OCO2)c1c(O)c2cccnc2n(-c2ccccc2)c1=O	USP8 block 81
CCOc1ccc(C(=O)OCC(=O)Nc2ccc3c(c2)OCCO3)cc1OC	none
Cc1c(CN2CCC(C(=O)Nc3cccc(-c4cccc(F)c4)c3)CC2)cnn1C	USP30 inh 31
O=C(CSc1nc2scc(-c3ccco3)c2c(=O)n1-c1ccccc1)Nc1nsc(-c2ccccc2)n1	USP28 block 37
Cc1nc(CC(=O)Nc2c(C)cccc2C)cs1	none
CCCCNc1ncnc2c1sc1nc(CCC)c3c(c12)CCC3	USP17 block 54 (no result: USP30 inh, USP28 block)
CC(Sc1nnc(-c2ccccc2F)n1Cc1ccccc1)C(=O)N1CCc2ccccc21 (centres undefined)	USP30 inh 42
CSc1ncccc1C(=O)Nc1ccnn1Cc1ccccc1	none
COc1ccccc1C(=O)Nc1ccc(Cc2ccncc2)cc1	USP28 block 35.5
CSc1ncccc1C(=O)NC1(O)C(=O)c2ccccc2C1=O	USP10 block 41, USP8 block 83, USP30 inh 46, USP17 block 95
Cc1ccc(OCCn2c(=N)n(C(C)C)c3ccccc32)cc1	USP28 block 78
COc1ccc2c(c1)c1ncn(Cc3ccc4c(c3)OCO4)c(=O)c1n2C	USP30 inh 48, USP17 block 35
O=C(Nc1cc(F)c2nc(N3CCOCC3)ccc2c1)C1CCCCC1	USP8 block 71
COc1ccc(C(=O)Nc2cc(F)c3[nH]c(=O)ccc3c2)cc1	USP30 inh 35, USP17 block 39
O=C(NC1CCCCC1)C(c1ccc(F)cc1)N(C(=O)C1COc2ccccc2O1)c1ccc2c(c1)OCO2 (centres undefined)	USP8 block 41.4
CC(C(=O)Nc1cc(F)ccc1F)n1nc(-c2ccccc2)c2cc(Cl)ccc21 (centres undefined)	none
N#Cc1ccc(NC(=O)/C(=C/c2ccco2)n2nnnc2-c2ccccc2)cc1	none (no result: USP30 inh, USP28 block)
CCCn1c(-c2ccc(CC)cc2)cn2c(-c3ccccc3)c(-c3ccccc3)nc12	USP8 block 86.5, USP17 block 33.4
O=C(COC(=O)c1ccc2c(=O)n3c(nc2c1)CCCCC3)NC12CC3CC(CC(C3)C1)C2	none
O=C(NCc1ccccn1)c1cn(-c2cccc(Cl)c2)nn1	USP17 block 33
COCC(C)Nc1ncc(-c2cnccn2)c(-c2ccc(C)s2)n1 (centres undefined)	USP17 block 63
Cc1ccc(NC(=O)Cn2nc3ccc(C(=O)NCc4ccccc4)cn3c2=O)cc1F	USP8 block 41.1, USP17 block 71.8
